PubChem BioAssay
The source made the active and inactive calls.

Columns and labels:
[1] = system: Plasmodium falciparum Sir2 (PF13_0152, Sir2A); assay: Plasmodium falciparum Sir2A binding compounds – biochemical, small-molecule microarray, 635 nm fluorescence, primary screen (AID 1098); details: fluorescence 635 nm, higher = more signal;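 note: score merges spot fluorescence intensity with its signal-to-noise ratio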
[2] = probe aDKK1 binding to arrayed compounds – biochemical, biotinylated probe, 635/667 nm fluorescence, primary screen (AID 1099); details: small-molecule microarray, higher = more signal;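 note: score merges 667nm spot fluorescence with signal to noise across triplicate slides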
[3] = probe aCHRDL2 binding to arrayed compounds – biochemical, biotinylated probe, 635/667 nm fluorescence, primary screen (AID 1100); details: small-molecule microarray, higher = more signal
[4] = change in splice reporter luminescence, either direction, cell-based, HEK293, spliceosome inhibition project, primary screen (AID 1101); details: HEK293 splicing luciferase reporter, 24 h, higher = more signal, called active from +8 up or from −8 down;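 note: HEK293 cells carrying a splicing-competent luciferase reporter gene; test concentration not given here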
[5] = molecular target: Fibroblast growth factor 10 (Homo sapiens) (UniProt O15520); assay: compounds binding fibroblast growth factor 10 – biochemical, small-molecule microarray, 635 nm fluorescence, primary screen (AID 1102); details: FGF10 binding, fluorescence 635 nm, higher = more signal
[6] = system: glycogen synthase kinase-3 (GSK3A per assay name; protocol says GSK3B); assay: compounds binding glycogen synthase kinase-3 – biochemical, small-molecule microarray, 635 nm fluorescence, GSK3A, primary screen (AID 1103); details: fluorescence 635 nm, higher = more signal; note: the record names both GSK3A and GSK3B
[7] = molecular target: Epidermal growth factor receptor (Homo sapiens) (UniProt P00533); assay: compounds binding epidermal growth factor receptor – biochemical, small-molecule microarray, 635 nm fluorescence, primary screen (AID 1104); details: EGFR binding, higher = more signal;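 note: score merges 667 nm emission intensity with spot signal to noise over triplicate slides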
[8] = molecular target: Follistatin-related protein 3 (Homo sapiens) (UniProt O95633); assay: compounds binding follistatin-related protein 3 – biochemical, small-molecule microarray, 635 nm fluorescence, primary screen (AID 1105); details: FSTL3 binding, higher = more signal;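 note: score merges emission near 667 nm and signal to noise per printed spot across three slides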
[9] = molecular target: Dickkopf-related protein 1 (Homo sapiens) (UniProt O94907); assay: small molecules binding DKK1 protein – biochemical, small-molecule microarray, 635 nm fluorescence scan, primary screen (AID 1106); details: higher = more signal;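 note: score merges emission near 667 nm with signal to noise over three replicate slides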
[10] = system: Inhibin beta A chain (activin A); assay: small molecules binding activin A – biochemical, small-molecule microarray, 635 nm fluorescence scan, primary screen (AID 1107); details: INHBA, higher = more signal;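 note: mouse activin A protein probed at 4.33 µg/mL on printed slides; score merges bound-protein fluorescence near 667 nm with spot signal-to-noise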
[11] = system: Human papillomavirus type 1a protein E7 (residues 44-93); assay: small molecules binding HPV E7 44-93 – biochemical, small-molecule microarray, residues 44-93, 635 nm fluorescence, primary screen (AID 1108); details: fluorescence 635 nm, higher = more signal;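 note: E7 fragment applied at 1 µg/mL in TBST for 1 h at 4 C; score combines spot fluorescence with its signal to noise ratio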
[12] = hepatitis C replication reporter changes, two-sided – Huh7 cells, luciferase reporter, HCV replication inhibitor project, primary screen (AID 1109); details: Huh7 HCV replicon luciferase reporter, 48 h; higher = more signal;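 note: huh7 hepatoma cells harbouring a luciferase neomycin HCV replicon reporter; luciferase luminescence as measure of HCV replicon replication; test concentration not given here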
[13] = molecular target: Left-right determination factor 2 (Homo sapiens) (UniProt O00292); assay: small molecules binding LEFTY2 protein – biochemical, small-molecule microarray, 635 nm fluorescence scan, primary screen (AID 1110); details: higher = more signal
[14] = molecular target: Calmodulin-1 (Homo sapiens) (UniProt P0DP23); assay: small molecules binding calmodulin-1 with EGTA – biochemical, small-molecule microarray, Cy5-labelled CALM1, profiling panel (AID 1111); details: Cy5-CALM1 binding fluorescence, higher = more signal;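 note: labelled calmodulin applied in Tris saline Tween buffer holding calcium plus EGTA and DTT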
[15] = molecular target: Calmodulin-1 (Homo sapiens) (UniProt P0DP23); assay: small molecules binding Ca-loaded calmodulin-1 – biochemical, small-molecule microarray, Cy5-labelled CALM1, plus calcium, artefact control for SMM control-protein annotation, profiling panel (AID 1112); details: Cy5-CALM1 binding fluorescence, higher = more signal;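 note: score merges spot fluorescence with signal to noise from triplicate slides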
[16] = probe aWnt5a binding to arrayed compounds – biochemical, biotinylated probe, 635/667 nm fluorescence, primary screen (AID 1113); details: small-molecule microarray, higher = more signal;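 note: score merges 667 nm fluorescence intensity with signal-to-noise per printed feature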
[17] = probe aShh binding to arrayed compounds – biochemical, biotinylated probe, 635/667 nm fluorescence, primary screen (AID 1114); details: small-molecule microarray, higher = more signal;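 note: probe is biotin-labelled aShh protein from a stem cell growth factor screen; measures binding of labelled protein to compounds printed on the slide; score merges feature fluorescence at 667 nm with signal-to-noise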
[18] = probe aNog binding to arrayed compounds – biochemical, biotinylated probe, 635/667 nm fluorescence, primary screen (AID 1115); details: small-molecule microarray, higher = more signal;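 note: probe is biotinylated aNog protein used at 0.15 µg/mL for 1 h at 4 C; z-score combines 667 nm fluorescence of each spot with its signal to noise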
[19] = molecular target: Torsin-1A-interacting protein 1 (Homo sapiens) (UniProt Q5JTV8); assay: compound microarray binding of lysate hLAP1 – cell lysate, small-molecule microarray, COS7 lysate, 635/667 nm fluorescence, primary screen (AID 1116); details: 635 nm fluorescence, higher = more signal
[20] = molecular target: Alpha-bungarotoxin (Bungarus multicinctus) (UniProt P60615); assay: compounds binding labelled alpha-BTX control protein – biochemical, small-molecule microarray, Alexa647 label, 635/667 nm fluorescence, artefact control for SMM control protein annotation, profiling panel (AID 1117); details: alpha-BTX-A647 binding fluorescence, higher = more signal
Chain of Alpha-bungarotoxin (Bungarus multicinctus) (P60615 whole entry, looked up): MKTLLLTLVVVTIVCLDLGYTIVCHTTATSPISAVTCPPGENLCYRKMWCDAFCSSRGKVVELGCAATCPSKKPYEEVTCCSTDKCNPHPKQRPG

Chain of Left-right determination factor 2 (Homo sapiens) (O00292 whole entry, looked up): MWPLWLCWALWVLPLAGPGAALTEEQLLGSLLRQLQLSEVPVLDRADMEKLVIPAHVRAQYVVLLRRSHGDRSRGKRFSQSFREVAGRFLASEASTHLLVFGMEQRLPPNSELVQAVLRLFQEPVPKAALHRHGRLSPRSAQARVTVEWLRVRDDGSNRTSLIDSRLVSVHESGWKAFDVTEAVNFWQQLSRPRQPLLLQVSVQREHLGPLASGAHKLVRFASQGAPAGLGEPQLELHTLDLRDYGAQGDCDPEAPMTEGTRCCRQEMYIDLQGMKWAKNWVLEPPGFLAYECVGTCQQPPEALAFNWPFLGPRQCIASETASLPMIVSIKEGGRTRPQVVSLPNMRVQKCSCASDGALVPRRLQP
Chain of Fibroblast growth factor 10 (Homo sapiens) (O15520 whole entry, looked up): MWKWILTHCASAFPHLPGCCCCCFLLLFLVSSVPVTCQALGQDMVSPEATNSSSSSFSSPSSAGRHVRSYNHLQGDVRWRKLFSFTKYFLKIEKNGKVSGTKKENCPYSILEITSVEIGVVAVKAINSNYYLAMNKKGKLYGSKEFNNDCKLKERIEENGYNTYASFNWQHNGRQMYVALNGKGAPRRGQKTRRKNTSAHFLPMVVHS
Chain of Follistatin-related protein 3 (Homo sapiens) (O95633 whole entry, looked up): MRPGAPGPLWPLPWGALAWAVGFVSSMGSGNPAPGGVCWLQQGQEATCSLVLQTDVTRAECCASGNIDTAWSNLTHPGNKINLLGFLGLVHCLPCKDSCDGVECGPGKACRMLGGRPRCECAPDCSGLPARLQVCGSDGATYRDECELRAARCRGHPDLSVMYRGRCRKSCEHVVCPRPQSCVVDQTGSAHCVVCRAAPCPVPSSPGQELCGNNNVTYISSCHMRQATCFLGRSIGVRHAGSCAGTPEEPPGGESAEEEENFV
Chain of Dickkopf-related protein 1 (Homo sapiens) (O94907 whole entry, looked up): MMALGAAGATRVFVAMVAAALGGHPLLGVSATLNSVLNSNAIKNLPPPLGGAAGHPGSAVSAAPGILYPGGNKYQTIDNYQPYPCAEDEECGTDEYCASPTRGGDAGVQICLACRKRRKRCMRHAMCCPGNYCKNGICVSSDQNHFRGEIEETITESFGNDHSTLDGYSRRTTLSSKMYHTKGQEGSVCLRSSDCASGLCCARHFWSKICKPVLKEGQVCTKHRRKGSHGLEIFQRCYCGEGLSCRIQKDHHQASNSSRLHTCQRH
Chain of Torsin-1A-interacting protein 1 (Homo sapiens) (Q5JTV8 whole entry, looked up): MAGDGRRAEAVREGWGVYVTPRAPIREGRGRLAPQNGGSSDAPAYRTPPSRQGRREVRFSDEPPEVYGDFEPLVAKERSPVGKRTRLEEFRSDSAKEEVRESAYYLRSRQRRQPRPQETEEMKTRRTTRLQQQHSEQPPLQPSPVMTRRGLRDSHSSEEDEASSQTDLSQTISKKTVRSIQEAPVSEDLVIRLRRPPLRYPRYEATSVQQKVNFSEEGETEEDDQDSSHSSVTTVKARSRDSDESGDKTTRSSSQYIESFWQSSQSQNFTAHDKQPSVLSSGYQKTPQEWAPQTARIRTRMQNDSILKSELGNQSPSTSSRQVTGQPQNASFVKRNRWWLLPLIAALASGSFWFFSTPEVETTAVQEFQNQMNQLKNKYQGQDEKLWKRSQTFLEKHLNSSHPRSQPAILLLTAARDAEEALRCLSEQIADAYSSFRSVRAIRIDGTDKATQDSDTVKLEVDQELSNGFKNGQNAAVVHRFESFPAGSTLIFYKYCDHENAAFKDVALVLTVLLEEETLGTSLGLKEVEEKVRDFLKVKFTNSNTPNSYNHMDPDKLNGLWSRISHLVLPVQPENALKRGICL
Chain of Epidermal growth factor receptor (Homo sapiens) (P00533 whole entry, looked up): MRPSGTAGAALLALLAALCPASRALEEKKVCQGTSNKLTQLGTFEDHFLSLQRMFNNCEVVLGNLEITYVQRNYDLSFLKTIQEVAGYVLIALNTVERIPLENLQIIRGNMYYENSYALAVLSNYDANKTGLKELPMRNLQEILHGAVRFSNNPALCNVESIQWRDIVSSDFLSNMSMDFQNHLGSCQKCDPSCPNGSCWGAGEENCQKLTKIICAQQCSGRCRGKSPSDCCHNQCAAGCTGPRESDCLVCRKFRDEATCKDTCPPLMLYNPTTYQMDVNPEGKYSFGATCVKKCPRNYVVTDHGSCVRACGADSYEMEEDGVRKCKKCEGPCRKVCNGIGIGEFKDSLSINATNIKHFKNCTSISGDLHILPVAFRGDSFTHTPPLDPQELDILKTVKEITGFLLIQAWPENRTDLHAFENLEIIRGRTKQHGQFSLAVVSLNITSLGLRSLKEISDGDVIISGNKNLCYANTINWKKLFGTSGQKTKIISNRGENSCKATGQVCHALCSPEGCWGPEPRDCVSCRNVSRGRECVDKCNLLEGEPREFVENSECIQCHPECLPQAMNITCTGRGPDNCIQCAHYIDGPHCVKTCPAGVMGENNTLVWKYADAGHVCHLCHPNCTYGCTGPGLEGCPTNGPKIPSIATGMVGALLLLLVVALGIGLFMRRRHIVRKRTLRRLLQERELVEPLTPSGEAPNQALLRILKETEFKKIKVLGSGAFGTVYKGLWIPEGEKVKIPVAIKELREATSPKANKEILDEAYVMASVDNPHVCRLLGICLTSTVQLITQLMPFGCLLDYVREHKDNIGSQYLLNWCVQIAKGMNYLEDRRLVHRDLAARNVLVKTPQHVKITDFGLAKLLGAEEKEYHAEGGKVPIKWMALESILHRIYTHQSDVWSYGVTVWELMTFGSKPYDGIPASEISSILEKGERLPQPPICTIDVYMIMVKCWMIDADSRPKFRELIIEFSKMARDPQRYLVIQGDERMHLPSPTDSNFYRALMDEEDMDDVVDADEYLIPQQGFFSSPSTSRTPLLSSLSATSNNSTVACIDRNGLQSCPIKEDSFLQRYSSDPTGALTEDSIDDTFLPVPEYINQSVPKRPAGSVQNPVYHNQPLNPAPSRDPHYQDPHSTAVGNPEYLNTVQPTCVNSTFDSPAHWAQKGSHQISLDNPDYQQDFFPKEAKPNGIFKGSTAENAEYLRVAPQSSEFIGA

SMILES	composite z-score [1]	composite z-score [2]	composite z-score [3]	z-score [4]	composite z-score [5]	composite z-score [6]	composite z-score [7]	composite z-score [8]	composite z-score [9]	composite z-score [10]	composite z-score [11]	z-score [12]	composite z-score [13]	composite z-score [14]	composite z-score [15]	composite z-score [16]	composite z-score [17]	composite z-score [18]	composite z-score [19]	composite z-score [20]
COc1ccc(-c2cc3c(c(-c4ccccc4)n2)[Si](C(C)C)(C(C)C)O[C@H]3c2ccccc2)cn1	-0.309	-0.0513	-0.131	0.96 (inactive)	0.22	0.176	0.0928	0.352	0.0263	0.605	0.656	-1.4	-0.152	0.136	-0.265	-0.0512	-0.0626	-0.216	-0.126	0.599
Cc1ccc(N2C(=O)c3ccccc3[C@@H](C(=O)NCC(F)(F)F)[C@@H]2c2ccc(CO)cc2)nc1	1.72	0.476	1.22	-1.08 (inactive)	-1.15	-1.18	-2.69	-1.83	-1.69	-1.57	-2.16	0.643	-3.15	-1.65	-0.526	-0.226	-0.0626	-0.3	0.153	-1.81
COCCOC(=O)N1C(=O)[C@@]2(c3cc(C#CCNC(N)=O)ccc31)[C@H](c1ccc(OCCO)cc1)N1[C@H](c3ccccc3)[C@H](c3ccccc3)OC(=O)[C@H]1[C@@H]2C(=O)N1CCCCCCC1	0.795	1.48	1.11	-0.908 (inactive)	0.198	-0.246	0.0212	0.895	0.199	1.69	0.853	0.225	-0.11	0.914	0.966	-0.027	0.485	0.401	0.242	1.24
COc1ccc([Si](C)(C)[C@H]2[C@H](CCO)O[C@@]3(C(=O)N(Cc4ccccc4)c4ccc(N5C(=O)c6cccc7cccc5c67)cc43)[C@@H]2C)cc1	0.0883	0.153	0.633	-1.1 (inactive)	-0.558	-0.636	-0.835	-0.574	-0.784	0.629	-0.137	-4.5	-0.681	0.793	0.906	-0.124	-0.0769	0.0936	0.461	0.524
CC(C)[Si]1(C(C)C)O[C@@H](c2ccccc2)c2cc(C3CC3)nc(-c3ccc(Oc4ccccc4)cc3)c21	-1.25	-0.105	-0.037	-0.961 (inactive)	-0.318	-0.343	-0.0891	-0.489	-0.159	0.513	-0.266	-0.176	-0.436	-0.395	0.89	-0.0758	-0.214	-0.158	0.0613	-0.789
